# In paper PMC8384837, “Expanding the binding specificity for RNA recognition by a PUF domain”:
# Where a chain is given by its changes, count along the chain named.
# Experiments:
# Assay in all cases: yeast three-hybrid, YBZ-1, SC-Leu-His + 0.5 mM 3-AT, 4 days
# Details in all cases: tags: N-Gal4 AD-HA kept; label: inside an RPR1-promoter hybrid RNA with tandem MS2 sites; ssRNA
# PUM1 PUF domain R5-KRK = PUM1 PUF domain R5-KRK (Homo sapiens, UniProt Q14671 828-1176, C1007K;Q1011K)
# Procedure, shortened: (§1)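 Sequencing with Illumina followed PCR amplification of the repeat regions from transformants grown four days on SC-Leu (input) or SC-Leu-His + 0.5 mM 3-AT (selection). The transformants were strain YBZ-1 with a LexA–MS2 coat fusion and a HIS3 reporter, carrying Pumilio-1 PUF domain libraries and matching RNA elements. The interaction score is the log change in variant frequency from input to selection, computed in log2 with a pseudocount of 1 for absent variants.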
# PUM1 PUF domain R3-PFV = PUM1 PUF domain R3-PFV (Homo sapiens, UniProt Q14671 828-1176, C935P;R936F;Q939V)
# Procedure, shortened: as §1
# PUM1 PUF domain R1-TRR = PUM1 PUF domain R1-TRR (Homo sapiens, UniProt Q14671 828-1176, S863T;Q867R)
# Procedure, shortened: as §1
# PUM1 PUF domain R2-RVT = PUM1 PUF domain R2-RVT (Homo sapiens, UniProt Q14671 828-1176, N899R;Y900V;Q903T)
# Procedure, shortened: as §1
# PUM1 PUF domain R4-WGM = PUM1 PUF domain R4-WGM (Homo sapiens, UniProt Q14671 828-1176, N971W;H972G;Q975M)
# Procedure, shortened: as §1
# PUM1 PUF domain R4-WSH = PUM1 PUF domain R4-WSH (Homo sapiens, UniProt Q14671 828-1176, N971W;H972S;Q975H)
# Procedure, shortened: as §1
# PUM1 PUF domain R4-TPN = PUM1 PUF domain R4-TPN (Homo sapiens, UniProt Q14671 828-1176, N971T;H972P;Q975N)
# Procedure, shortened: as §1
# PUM1 PUF domain R7-ISG = PUM1 PUF domain R7-ISG (Homo sapiens, UniProt Q14671 828-1176, S1079I;N1080S;E1083G)
# Procedure, shortened: as §1
# PUM1 PUF domain R7-RAR = PUM1 PUF domain R7-RAR (Homo sapiens, UniProt Q14671 828-1176, S1079R;N1080A;E1083R)
# Procedure, shortened: as §1
# PUM1 PUF domain R8-KFY = PUM1 PUF domain R8-KFY (Homo sapiens, UniProt Q14671 828-1176, N1122K;Y1123F;Q1126Y)
# Procedure, shortened: as §1
# PUM1 PUF domain R4-VPC = PUM1 PUF domain R4-VPC (Homo sapiens, UniProt Q14671 828-1176, N971V;H972P;Q975C)
# Procedure, shortened: as §1
# PUM1 PUF domain R5-KVE = PUM1 PUF domain R5-KVE (Homo sapiens, UniProt Q14671 828-1176, C1007K;R1008V;Q1011E)
# Procedure, shortened: as §1
# PUM1 PUF domain R5-RST = PUM1 PUF domain R5-RST (Homo sapiens, UniProt Q14671 828-1176, C1007R;R1008S;Q1011T)
# Procedure, shortened: as §1
# PUM1 PUF domain R3-SRF = PUM1 PUF domain R3-SRF (Homo sapiens, UniProt Q14671 828-1176, C935S;Q939F)
# Procedure, shortened: as §1
# PUM1 PUF domain R3-FYS = PUM1 PUF domain R3-FYS (Homo sapiens, UniProt Q14671 828-1176, C935F;R936Y;Q939S)
# Procedure, shortened: as §1
# PUM1 PUF domain R2-NWP = PUM1 PUF domain R2-NWP (Homo sapiens, UniProt Q14671 828-1176, Y900W;Q903P)
# Procedure, shortened: as §1
# PUM1 PUF domain R6-IFQ = biological target: T1, PUM1 PUF domain R6-IFQ (Homo sapiens, UniProt Q14671 828-1176, N1043I;Y1044F)
# T1 sequence: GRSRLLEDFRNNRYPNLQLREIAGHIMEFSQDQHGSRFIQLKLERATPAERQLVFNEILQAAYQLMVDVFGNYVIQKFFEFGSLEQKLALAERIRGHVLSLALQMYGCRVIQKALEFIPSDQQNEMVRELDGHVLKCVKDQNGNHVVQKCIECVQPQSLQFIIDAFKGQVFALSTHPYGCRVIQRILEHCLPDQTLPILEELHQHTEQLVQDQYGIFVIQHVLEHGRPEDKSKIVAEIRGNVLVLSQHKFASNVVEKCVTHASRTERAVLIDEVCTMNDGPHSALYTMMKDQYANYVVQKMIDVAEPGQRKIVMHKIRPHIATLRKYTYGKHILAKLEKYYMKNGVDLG
# Procedure, shortened: as §1
# PUM1 PUF domain R8-MHK = PUM1 PUF domain R8-MHK (Homo sapiens, UniProt Q14671 828-1176, N1122M;Y1123H;Q1126K)
# Procedure, shortened: as §1
# PUM1 PUF domain R6-NWV = biological target: T2, PUM1 PUF domain R6-NWV (Homo sapiens, UniProt Q14671 828-1176, Y1044W;Q1047V)
# T2 sequence: T1 sequence with I216N, F217W, Q220V
# Procedure, shortened: as §1
# PUM1 PUF domain R5-DWW = PUM1 PUF domain R5-DWW (Homo sapiens, UniProt Q14671 828-1176, C1007D;R1008W;Q1011W)
# Procedure, shortened: as §1
# Sequence of PUM1 PUF domain R4-TPN (Q14671 828-1176 N971T/H972P/Q975N): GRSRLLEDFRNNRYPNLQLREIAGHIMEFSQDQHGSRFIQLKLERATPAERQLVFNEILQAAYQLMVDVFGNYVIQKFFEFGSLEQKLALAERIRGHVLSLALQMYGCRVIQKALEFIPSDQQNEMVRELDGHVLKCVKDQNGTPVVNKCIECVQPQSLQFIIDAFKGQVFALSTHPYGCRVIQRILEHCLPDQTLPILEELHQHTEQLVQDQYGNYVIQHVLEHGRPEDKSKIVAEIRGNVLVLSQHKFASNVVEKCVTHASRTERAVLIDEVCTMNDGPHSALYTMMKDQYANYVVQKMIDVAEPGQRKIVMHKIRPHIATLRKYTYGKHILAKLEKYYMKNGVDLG
sequence,measurement,setting,value
GGCUAGAACUAGUGGAUCCCCCGGCGCCCGGCGGCUCGAGCCCGGGUAAGUGUUAAUAGUCUGCAUGCCGCCGGGCGCCAUGCCUGCAGGUCGACUCUAGAAAACAUG,binding signal,PUM1 PUF domain R5-KRK,2.98 log2 enrichment (interaction score)
GGCUAGAACUAGUGGAUCCCCCGGCGCCCGGCGGCUCGAGCCCGGGUAAGUGUAAUUAGUCUGCAUGCCGCCGGGCGCCAUGCCUGCAGGUCGACUCUAGAAAACAUG,binding signal,PUM1 PUF domain R3-PFV,2.52 log2 enrichment (interaction score)
GGCUAGAACUAGUGGAUCCCCCGGCGCCCGGCGGCUCGAGCCCGGGUAAGUGUAAAUCGUCUGCAUGCCGCCGGGCGCCAUGCCUGCAGGUCGACUCUAGAAAACAUG,binding signal,PUM1 PUF domain R1-TRR,4.23 log2 enrichment (interaction score)
GGCUAGAACUAGUGGAUCCCCCGGCGCCCGGCGGCUCGAGCCCGGGUAAGUGUAAAGAGUCUGCAUGCCGCCGGGCGCCAUGCCUGCAGGUCGACUCUAGAAAACAUG,binding signal,PUM1 PUF domain R2-RVT,2.17 log2 enrichment (interaction score)
GGCUAGAACUAGUGGAUCCCCCGGCGCCCGGCGGCUCGAGCCCGGGUAAGUGUAAAUUGUCUGCAUGCCGCCGGGCGCCAUGCCUGCAGGUCGACUCUAGAAAACAUG,binding signal,PUM1 PUF domain R1-TRR,3.12 log2 enrichment (interaction score)
GGCUAGAACUAGUGGAUCCCCCGGCGCCCGGCGGCUCGAGCCCGGGUAAGUGUAUAUAGUCUGCAUGCCGCCGGGCGCCAUGCCUGCAGGUCGACUCUAGAAAACAUG,binding signal,PUM1 PUF domain R4-WGM,2.85 log2 enrichment (interaction score)
same,binding signal,PUM1 PUF domain R4-WSH,4.36 log2 enrichment (interaction score)
same,binding signal,PUM1 PUF domain R4-TPN,3.42 log2 enrichment (interaction score)
GGCUAGAACUAGUGGAUCCCCCGGCGCCCGGCGGCUCGAGCCCGGGUAAGUUUAAAUAGUCUGCAUGCCGCCGGGCGCCAUGCCUGCAGGUCGACUCUAGAAAACAUG,binding signal,PUM1 PUF domain R7-ISG,5.55 log2 enrichment (interaction score)
same,binding signal,PUM1 PUF domain R7-RAR,4.56 log2 enrichment (interaction score)
GGCUAGAACUAGUGGAUCCCCCGGCGCCCGGCGGCUCGAGCCCGGGUAAGCGUAAAUAGUCUGCAUGCCGCCGGGCGCCAUGCCUGCAGGUCGACUCUAGAAAACAUG,binding signal,PUM1 PUF domain R8-KFY,2.74 log2 enrichment (interaction score)
GGCUAGAACUAGUGGAUCCCCCGGCGCCCGGCGGCUCGAGCCCGGGUAAGUGUACAUAGUCUGCAUGCCGCCGGGCGCCAUGCCUGCAGGUCGACUCUAGAAAACAUG,binding signal,PUM1 PUF domain R4-VPC,3.7 log2 enrichment (interaction score)
same,binding signal,PUM1 PUF domain R4-TPN,4.27 log2 enrichment (interaction score)
GGCUAGAACUAGUGGAUCCCCCGGCGCCCGGCGGCUCGAGCCCGGGUAAGUGUCAAUAGUCUGCAUGCCGCCGGGCGCCAUGCCUGCAGGUCGACUCUAGAAAACAUG,binding signal,PUM1 PUF domain R5-KRK,3.89 log2 enrichment (interaction score)
same,binding signal,PUM1 PUF domain R5-KVE,2.24 log2 enrichment (interaction score)
same,binding signal,PUM1 PUF domain R5-RST,2.91 log2 enrichment (interaction score)
GGCUAGAACUAGUGGAUCCCCCGGCGCCCGGCGGCUCGAGCCCGGGUAAGUGUAAAUAGUCUGCAUGCCGCCGGGCGCCAUGCCUGCAGGUCGACUCUAGAAAACAUG,binding signal,PUM1 PUF domain R3-PFV,3.44 log2 enrichment (interaction score)
same,binding signal,PUM1 PUF domain R3-SRF,2.58 log2 enrichment (interaction score)
same,binding signal,PUM1 PUF domain R3-FYS,3.03 log2 enrichment (interaction score)
same,binding signal,PUM1 PUF domain R4-VPC,2.65 log2 enrichment (interaction score)
same,binding signal,PUM1 PUF domain R2-NWP,4.83 log2 enrichment (interaction score)
same,binding signal,PUM1 PUF domain R8-KFY,2.5 log2 enrichment (interaction score)
same,binding signal,PUM1 PUF domain R4-WSH,1.11 log2 enrichment (interaction score)
same,binding signal,PUM1 PUF domain R6-IFQ,3.62 log2 enrichment (interaction score)
same,binding signal,PUM1 PUF domain R4-TPN,5.21 log2 enrichment (interaction score)
same,binding signal,PUM1 PUF domain R8-MHK,2.63 log2 enrichment (interaction score)
GGCUAGAACUAGUGGAUCCCCCGGCGCCCGGCGGCUCGAGCCCGGGUAAGUCUAAAUAGUCUGCAUGCCGCCGGGCGCCAUGCCUGCAGGUCGACUCUAGAAAACAUG,binding signal,PUM1 PUF domain R7-RAR,1.83 log2 enrichment (interaction score)
GGCUAGAACUAGUGGAUCCCCCGGCGCCCGGCGGCUCGAGCCCGGGUAAGUGAAAAUAGUCUGCAUGCCGCCGGGCGCCAUGCCUGCAGGUCGACUCUAGAAAACAUG,binding signal,PUM1 PUF domain R6-NWV,3.35 log2 enrichment (interaction score)
GGCUAGAACUAGUGGAUCCCCCGGCGCCCGGCGGCUCGAGCCCGGGUAAGUGUGAAUAGUCUGCAUGCCGCCGGGCGCCAUGCCUGCAGGUCGACUCUAGAAAACAUG,binding signal,PUM1 PUF domain R5-DWW,5.08 log2 enrichment (interaction score)
